Test results: PubChem BioAssay (NCI)
This is part of a sample that, as a whole, favours compounds with a hit. Of some 79,000 tested, about 15% had one in any assay. Activity calls are given as the source filed them. Rule as the data show it: active = growth inhibition above about 70%; inactive = the rest.

Assays:
[1] = NCI Yeast Anticancer Drug Screen. Data for the rad50 strain (AID 155);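 also: 0% = growth of vehicle-only cultures of the same strain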; conditions: S. cerevisiae rad50 strain growth inhibition; at 50.0 µM; hits give high values
Method in brief: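 Readout: growth inhibition relative to vehicle-treated cultures. Compound exposure was carried out in a genetically defined yeast strain deficient in DNA damage repair.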

[2] = NCI Yeast Anticancer Drug Screen. Data for the mec2-1 strain (AID 157); conditions: S. cerevisiae mec2-1 strain, at 50.0 µM, hits give high values
Method in brief: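 Yeast mec2-1 mutant treated with compound. Readout: growth inhibition vs vehicle controls.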

[3] = NCI Yeast Anticancer Drug Screen. Data for the sgs1 mgt1 strain (AID 161);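 also: 0% = growth of cultures given vehicle only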; conditions: S. cerevisiae sgs1 mgt1 strain, at 50.0 µM, hits give high values
Method in brief: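 Inhibition of yeast growth, normalised to vehicle-treated controls, is reported for a strain bearing genetic alterations in DNA damage repair.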

[4] = NCI Yeast Anticancer Drug Screen. Data for the cln2 rad14 strain (AID 165);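 also: 0% = growth equal to vehicle treated cultures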; conditions: S. cerevisiae cln2 rad14 strain, at 50.0 µM, hits give high values
Method in brief: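 cln2 rad14 yeast strain; compound exposure; growth inhibition read vs vehicle controls.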

[5] = NCI Yeast Anticancer Drug Screen. Data for the bub3 strain (AID 167); conditions: S. cerevisiae bub3 mutant strain, at 50.0 µM, hits give high values
Method in brief: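 Readout: yeast growth inhibition, expressed relative to vehicle-only wells. The test organism is a mutant strain from a panel with lesions in DNA repair or checkpoint genes.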

[6] = NCI Yeast Anticancer Drug Screen. Data for the mlh1 rad18 strain (AID 175); conditions: S. cerevisiae mlh1 rad18 strain growth inhibition; at 50.0 µM; hits give high values
Method in brief: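 Yeast w/ defined DNA-repair lesions; compound exposure; growth vs vehicle controls → % inhibition.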

Measured: growth inhibition

CCCC(=O)OCC(COC(=O)CCC)OC(=O)CCC
inactive: [1] -26.8% | [2] -8.35% | [3] -17.4% | [4] 24.6% | [5] 4.9% | [6] 7.1%

CN(C)/C=N/c1nc2ncn(CCOC(=O)c3ccccc3)c2c(=O)[nH]1
inactive: [1] -20.6% | [2] -24.6% | [3] 11.3% | [4] 10.6% | [5] -11.4% | [6] -20.9%

CN(C)CC(CN(C)C)C(=O)O
inactive: [1] -0.2% | [2] 2.75% | [3] -13.3% | [4] 22% | [5] -6.25% | [6] -15.7%

COc1ccc2c(c1)CCc1c(C(C)=O)c3ccccc3n1C2
inactive: [1] 19.8% | [2] -13.3% | [3] 46.4% | [4] 15.2% | [5] 47.1% | [6] 2.15%

O=C1c2ccccc2-c2ccc(N=Cc3cccs3)cc21
inactive: [1] 30.9% | [2] -5.65% | [3] -3.35% | [4] 9.4% | [5] 33.5% | [6] 11.7%

[CH3][Sn]([CH3])([N](c1ccccn1)c1ccccn1)[N](c1ccccn1)c1ccccn1
inactive: [1] -8.85% | [2] 2.7% | [3] 17% | [4] -17.3% | [5] -1.65% | [6] -21.4%

Cc1cc(S(=O)(=O)NC(=NCC(=O)NN)NN)c(S)cc1Cl
inactive: [1] -9.85% | [2] 2.65% | [3] -16.6% | [4] -6.95% | [5] 1.3% | [6] 15.4%

c1ccc2c[n+](Cc3ccc4ccccc4n3)ccc2c1
inactive: [1] 13% | [2] -4.3% | [3] 4.05% | [4] -60% | [5] -9.9% | [6] 9.9%

Cn1nnnc1NN(c1nnnn1C)C1C=CCC=C1
inactive: [1] 6.4% | [2] -6% | [3] 0% | [4] -18% | [5] 1.95% | [6] -10.7%

C/C(COC(=O)c1cc(C)nc2ccccc12)=N\O
inactive: [1] -22.6% | [2] 17% | [3] -0.65% | [4] -20.8% | [5] 21.1% | [6] -11.6%

O=C1N(CC2CO2)CCN1CC1CO1 (stereo unspecified)
inactive: [1] -22.4% | [2] -10.2% | [3] -5.3% | [4] -5.15% | [5] -20.4% | [6] -76%

CCOC(=O)CCC(NC(=O)C(CCC(=O)OCC)NC(=O)C(Cc1ccc([N+](=O)[O-])cc1)NC(C)=O)C(=O)NNC(=O)OC(C)(C)C (stereo unspecified)
inactive: [1] -22.8% | [2] -28.4% | [3] -17% | [4] -3.35% | [5] -23.6% | [6] -7.3%

CC(C)C1(C(C)C)OCC(CO)O1 (stereo unspecified)
inactive: [1] 9.55% | [2] -7.75% | [3] -7.85% | [4] -60.2% | [5] 16.4% | [6] -9.3%

Cc1nc2[nH]cc(-c3ccccc3)c2c(=N)n1-c1ccc(F)cc1
inactive: [1] -7.45% | [2] 0.8% | [3] -11.2% | [4] -23.1% | [5] -7.6% | [6] 0.55%

C1CCCC(N2N=NC3C4CC(C5N=NN(C6CCCCCC6)C45)C32)CC1 (stereo unspecified)
inactive: [1] 12.8% | [2] 17.5% | [3] 7.65% | [4] 64.8% | [5] -8.55% | [6] 11.7%

N#CNS(=O)(=O)c1ccccc1
inactive: [1] 8.3% | [2] -5.6% | [3] 22.6% | [4] 14% | [5] 12.2% | [6] 17.6%

CS(=O)(=O)c1nsc(N)n1
inactive: [1] -14% | [2] -8.6% | [3] -5.25% | [4] 2.15% | [5] -0.1% | [6] 2.7%

CC(=O)CC(C)(C)N
inactive: [1] -0.1% | [2] -9.7% | [3] -1.4% | [4] -6.05% | [5] 3.1% | [6] -2.1%

Cc1ccc(C(O)(c2ccc(C)cc2)C2CCCCC2=C(c2ccccc2)c2ccccc2)cc1 (stereo unspecified)
inactive: [1] 10.8% | [2] 3.45% | [3] -14.2% | [4] -7.35% | [5] -0.25% | [6] 15.2%

Cc1cc2nc3c(=O)[nH]c(=O)nc-3n(CC(O)C(O)C(O)C(O)CO)c2cc1C (stereo unspecified)
inactive: [1] 33.5% | [2] 3.2% | [3] -14.4% | [4] 7.05% | [5] -7.7% | [6] 23.2%

CCOC(=O)c1nnn(Cc2ccccc2)c1N
inactive: [1] -2.1% | [2] -7.35% | [3] 3.75% | [4] 26.1% | [5] 1.7% | [6] -9.35%

Nc1ccc(C(=O)Nc2ccc3c(O)cc(S(=O)(=O)O)cc3c2)cc1
inactive: [1] 23.2% | [2] 5.55% | [3] 2.65% | [4] -6.5% | [5] -10.5% | [6] 8.6%

N=c1sc2ccccc2n1CC(=O)O
inactive: [1] 2.2% | [2] -16.5% | [3] -13.3% | [4] -22.6% | [5] 3.85% | [6] -41.2%

Nc1ccc(-c2nc3ccc(N)cc3[nH]2)cc1
inactive: [1] -17.1% | [2] -17.9% | [3] -18.1% | [4] 6.45% | [5] -4% | [6] -18.2%

Cc1ccc(S(=O)(=O)n2ccnc2)cc1
inactive: [1] -46% | [2] -21.9% | [3] -1.25% | [4] 15.9% | [5] 11.7% | [6] -25.9%

C1=NC(c2ccccc2)=CN(C2CCCCC2)C1(c1ccccc1)C1CCCCC1 (stereo unspecified)
active: [1] 97.1% | [2] 96.5% | [3] 97.2% | [4] 94.6% | [5] 95.7% | [6] 96.5%

Cn1c(COc2ccc(/C=N\N3CCN(/N=C\c4ccc(OCc5c[n+]6ccccc6n5C)cc4)CC3)cc2)c[n+]2ccccc12
inactive: [1] -15.8% | [2] 11.8% | [3] 29.6% | [4] 25.7% | [5] -5.95% | [6] 44%

OC(c1ccccc1)(c1ccccc1)c1ccccc1CNc1ccccc1
inactive: [1] 45.5% | [2] 30.4% | [3] 26.2% | [4] 8% | [5] 19.8% | [6] 49.8%

c1ccc(N/N=C2/CSCc3ccccc32)cc1
inactive: [2] 68.8%
active: [1] 93.2% | [3] 91.5% | [4] 74.2% | [5] 80.8% | [6] 94.4%

CCOC(=O)CC1CC(C)(C(=O)OCC)C(=O)CC1=O (stereo unspecified)
inactive: [1] -21.1% | [2] -4.9% | [3] -11% | [4] 8.35% | [5] 7.5% | [6] 0%

CCOC(=O)C(=O)C(CCc1ccc2ccc3cccc4ccc1c2c34)C(=O)OCC (stereo unspecified)
inactive: [1] 10.2% | [2] 20.9% | [3] 6.55% | [4] -21.8% | [5] 0.35% | [6] 31.4%

C/C(=N\O)c1cccs1
inactive: [1] 3.8% | [2] -4.05% | [3] -6% | [4] -8.9% | [5] -0.25% | [6] -1.4%

CC(C)(C)CC(C)(C(=O)O)C(C)(C)C (stereo unspecified)
inactive: [1] 4% | [2] 9.25% | [3] -3.25% | [4] -12.6% | [5] 3.15% | [6] 14.7%

O=C(NCCCCCCNC(=O)NCc1ccc(Cl)c(Cl)c1)NCc1ccc(Cl)c(Cl)c1
inactive: [1] 13.6% | [2] 4% | [3] -3.8% | [4] -3.8% | [5] -1.9% | [6] 16.9%

[N-]=[N+]=C(C(=O)N1CCCC1=O)S(=O)(=O)c1ccccc1
inactive: [1] -17.3% | [2] -12.4% | [3] -17.9% | [4] 5.45% | [5] -14.4% | [6] 2.45%

O=[N+]([O-])c1cccc(-c2csc(NNC3=NC/C(=C/c4ccc5c(c4)OCO5)S3)n2)c1
inactive: [1] 33.5% | [2] -7.9% | [3] 33% | [4] -33.5% | [5] 23.6% | [6] 22.1%

COC(=O)c1nc(=S)[nH]c(C(=O)OC)c1C(=O)/C=C/c1ccccc1
inactive: [1] 0.1% | [2] -1.7% | [3] 8.05% | [4] -14.2% | [5] -1.75% | [6] 11.8%

COc1ccc(N=C2SC(=N/N=c3\sc4ccccc4n3C)SC2=Nc2ccc(OC)cc2)cc1
inactive: [1] 4.15% | [2] -32.9% | [3] -2.9% | [4] -41.1% | [5] 28.9% | [6] -12.7%

O=c1c2c(no[n+]2[O-])c2ccccc2n1-c1ccccc1
inactive: [2] 66%
active: [1] 96.7% | [3] 92.4% | [4] 86% | [5] 97.2% | [6] 96%

OC(CNc1ccc(Cl)nn1)c1ccccc1 (stereo unspecified)
inactive: [1] -3.35% | [2] -10.3% | [3] 21% | [4] 13.4% | [5] 9.7% | [6] -15.2%

C=CCNC(=S)NN(C)C
inactive: [1] -42% | [2] -16% | [3] -16.9% | [4] -51.5% | [5] -28.2% | [6] -16.4%
